# The supplement of paper PMC10849652
# Of roughly 7,900 targets only a part is listed; those with a hit were picked by preference. About 0.6% of all pairs of compound and target were hits. A number with no mark means an inactive call.
# What was measured:
# Test in all cases: log2 fold change, soluble protein after heating vs DMSO (PISA); higher = thermal stabilisation; K562 cells, 10 uM, 30 min; active = over 0.2 and 3.5 SD of the protein, either way, in both replicates (recomputed)
# IRAK-1-4 Inhibitor I = compound: C1COCCN1CCN2C3=CC=CC=C3N=C2NC(=O)C4=CC(=CC=C4)[N+](=O)[O-] [IRAK-1-4 Inhibitor I]
# In short: (§1)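 Soluble protein was quantified by TMTpro 16plex LC-MS/MS after channel sums were equalised. It was obtained as the supernatant after 21,000xg for 90 min from pooled aliquots of K562 cells (2×10^6 cells/mL, 10 μM compound, 30 min) heated for 3 min across 48°C-58°C and extracted in PBS with 0.5% NP-40 at 4°C. Thermal stability values are relative to control samples and come from duplicates. They are given as log2 fold changes.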
# ibrutinib = compound: C=CC(=O)N1CCC[C@@H](n2nc(-c3ccc(Oc4ccccc4)cc3)c3c(N)ncnc32)C1 [ibrutinib]
# In short: as §1
# [1] = compound: CC(=O)c1cnc2ccc(-c3cc(Cl)c(O)c(Cl)c3)nc2c1N[C@H]1CC[C@H](CN(C)C)CC1
# In short: as §1
# ralimetinib = compound: CC(C)(C)Cn1c(N)nc2ccc(-c3[nH]c(C(C)(C)C)nc3-c3ccc(F)cc3)nc21 [ralimetinib]
# In short: as §1
# [2] = compound: CC(C)(O)CC(=O)NCCn1ccc2ncnc(Nc3ccc(Oc4cccc(C(F)(F)F)c4)c(Cl)c3)c21
# In short: as §1
# [3] = compound: CC(C)C1=C2N=C(C=C(N2N=C1)NCC3=CC=CC=C3)NCCCCCCN
# In short: as §1
# [4] = compound: CC(C)C[C@@H](C=O)NC(=O)[C@H](CC(C)C)NC(=O)[C@H](CC(C)C)NC(=O)OCc1ccccc1
# In short: as §1
# pinometostat = compound: CC(C)N(C[C@H]1O[C@@H](n2cnc3c(N)ncnc32)[C@H](O)[C@@H]1O)[C@H]1C[C@@H](CCc2nc3cc(C(C)(C)C)ccc3[nH]2)C1 [pinometostat]
# In short: as §1
# [5] = compound: CC1=C(C(CC(=O)N1)C2=CC=C(C=C2)C(F)(F)F)C(=O)NC3=C(C=C4C(=C3)C=NN4)F
# In short: as §1
# [6] = compound: CC1=C(C2=C(C=C1)C(=O)C3=CC=CC=C3N2CCCN)C
# In short: as §1
# [7] = compound: CC1=C(C=C(C=C1)NC(=O)C2=CC(=CC=C2)C(C)(C)C#N)NC3=CC4=C(C=C3)N=CN(C4=O)C
# In short: as §1
# [8] = compound: CC1=C(C=C(C=C1)NC(=O)C2=CC(=CC=C2)N(C)C)NC(=O)C3=CC=C(C=C3)O
# In short: as §1
# [9] = compound: CC1=CC=C(C=C1)SC2=C3C=C(SC3=CN=C2)C(=O)N
# In short: as §1
# [10] = compound: CC1=NC(=CC=C1)C2=C(N=C(N2)C(C)(C)C)C3=CC4=NC=CN=C4C=C3
# In short: as §1
# Nexturastat A = compound: CCCCN(Cc1ccc(C(=O)NO)cc1)C(=O)Nc1ccccc1 [Nexturastat A]
# In short: as §1
# vemurafenib = compound: CCCS(=O)(=O)Nc1ccc(F)c(C(=O)c2c[nH]c3ncc(-c4ccc(Cl)cc4)cc23)c1F [vemurafenib]
# In short: as §1
# [11] = compound: CCCS(=O)(=O)Nc1ccc(F)c(C(=O)c2c[nH]c3ncc(Cl)cc23)c1F
# In short: as §1
# [12] = compound: CCCc1cc(C)[nH]c(=O)c1CNC(=O)c1cc(-c2ccnc(N3CCN(C)CC3)c2)cc2c1cnn2C(C)C
# In short: as §1
# givinostat = compound: CCN(CC)Cc1ccc2cc(COC(=O)Nc3ccc(C(=O)NO)cc3)ccc2c1 [givinostat]
# In short: as §1
# barasertib = compound: CCN(CCCOc1ccc2c(Nc3cc(CC(=O)Nc4cccc(F)c4)[nH]n3)ncnc2c1)CCOP(=O)(O)O [barasertib]
# In short: as §1
# UniProt O14950, sequence (O14950 whole entry, looked up): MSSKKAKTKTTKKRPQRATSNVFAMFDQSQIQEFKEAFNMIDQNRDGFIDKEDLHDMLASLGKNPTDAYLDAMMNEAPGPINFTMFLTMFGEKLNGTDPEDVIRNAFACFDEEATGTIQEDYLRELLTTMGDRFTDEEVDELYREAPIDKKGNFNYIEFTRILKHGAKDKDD
# UniProt Q96RE7, sequence (Q96RE7 whole entry, looked up): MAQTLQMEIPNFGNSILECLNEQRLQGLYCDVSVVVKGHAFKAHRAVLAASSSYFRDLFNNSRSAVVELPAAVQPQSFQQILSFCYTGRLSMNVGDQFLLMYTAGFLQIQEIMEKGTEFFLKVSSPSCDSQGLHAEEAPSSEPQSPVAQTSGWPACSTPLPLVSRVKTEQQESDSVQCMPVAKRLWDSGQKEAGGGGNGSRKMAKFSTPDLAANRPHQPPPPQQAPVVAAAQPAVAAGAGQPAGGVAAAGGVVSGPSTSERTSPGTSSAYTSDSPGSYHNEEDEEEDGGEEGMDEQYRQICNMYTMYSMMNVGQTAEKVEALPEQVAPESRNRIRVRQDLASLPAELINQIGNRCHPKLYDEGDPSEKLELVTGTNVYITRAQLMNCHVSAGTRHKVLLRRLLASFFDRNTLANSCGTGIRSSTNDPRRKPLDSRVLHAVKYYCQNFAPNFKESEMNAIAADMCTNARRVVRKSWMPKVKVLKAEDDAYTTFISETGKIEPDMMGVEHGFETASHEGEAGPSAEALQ
# UniProt Q15102, sequence (Q15102 whole entry, looked up): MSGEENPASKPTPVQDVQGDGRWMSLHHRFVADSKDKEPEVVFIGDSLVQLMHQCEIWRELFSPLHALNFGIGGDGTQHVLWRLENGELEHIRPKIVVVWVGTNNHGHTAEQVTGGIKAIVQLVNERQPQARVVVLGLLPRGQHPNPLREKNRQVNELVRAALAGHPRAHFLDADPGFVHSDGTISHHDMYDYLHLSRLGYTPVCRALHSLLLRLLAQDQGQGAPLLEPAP
# UniProt Q12986, sequence (Q12986 whole entry, looked up): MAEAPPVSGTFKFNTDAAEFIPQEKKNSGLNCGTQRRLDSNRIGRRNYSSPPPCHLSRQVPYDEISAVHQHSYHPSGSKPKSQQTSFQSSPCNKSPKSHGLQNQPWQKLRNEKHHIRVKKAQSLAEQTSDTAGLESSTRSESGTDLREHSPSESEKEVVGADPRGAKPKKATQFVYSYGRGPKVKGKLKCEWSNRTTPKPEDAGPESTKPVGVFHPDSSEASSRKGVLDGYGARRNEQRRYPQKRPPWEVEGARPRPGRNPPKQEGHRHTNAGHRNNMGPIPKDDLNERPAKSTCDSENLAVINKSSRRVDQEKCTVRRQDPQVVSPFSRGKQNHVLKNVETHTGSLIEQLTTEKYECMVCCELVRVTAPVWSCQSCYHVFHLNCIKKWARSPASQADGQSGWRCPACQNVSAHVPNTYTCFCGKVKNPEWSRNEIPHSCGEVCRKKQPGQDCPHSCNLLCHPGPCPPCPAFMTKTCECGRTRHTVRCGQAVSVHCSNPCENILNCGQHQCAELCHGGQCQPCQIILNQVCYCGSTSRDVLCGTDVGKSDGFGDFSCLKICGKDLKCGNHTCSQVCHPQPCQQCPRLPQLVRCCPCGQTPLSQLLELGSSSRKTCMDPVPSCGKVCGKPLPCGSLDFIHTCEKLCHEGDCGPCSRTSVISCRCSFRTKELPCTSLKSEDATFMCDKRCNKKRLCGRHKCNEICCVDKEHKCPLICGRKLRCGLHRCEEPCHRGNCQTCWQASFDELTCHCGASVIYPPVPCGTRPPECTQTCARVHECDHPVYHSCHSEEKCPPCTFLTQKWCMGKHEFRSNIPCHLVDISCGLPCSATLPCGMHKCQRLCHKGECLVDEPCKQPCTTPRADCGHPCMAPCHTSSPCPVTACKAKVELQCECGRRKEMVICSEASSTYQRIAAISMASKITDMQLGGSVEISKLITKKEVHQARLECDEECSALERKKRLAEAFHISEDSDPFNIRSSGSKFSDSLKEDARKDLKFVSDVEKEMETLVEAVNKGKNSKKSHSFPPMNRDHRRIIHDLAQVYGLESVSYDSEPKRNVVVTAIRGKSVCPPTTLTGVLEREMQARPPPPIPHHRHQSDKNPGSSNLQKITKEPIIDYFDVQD
# UniProt P46934, sequence (P46934 whole entry, looked up): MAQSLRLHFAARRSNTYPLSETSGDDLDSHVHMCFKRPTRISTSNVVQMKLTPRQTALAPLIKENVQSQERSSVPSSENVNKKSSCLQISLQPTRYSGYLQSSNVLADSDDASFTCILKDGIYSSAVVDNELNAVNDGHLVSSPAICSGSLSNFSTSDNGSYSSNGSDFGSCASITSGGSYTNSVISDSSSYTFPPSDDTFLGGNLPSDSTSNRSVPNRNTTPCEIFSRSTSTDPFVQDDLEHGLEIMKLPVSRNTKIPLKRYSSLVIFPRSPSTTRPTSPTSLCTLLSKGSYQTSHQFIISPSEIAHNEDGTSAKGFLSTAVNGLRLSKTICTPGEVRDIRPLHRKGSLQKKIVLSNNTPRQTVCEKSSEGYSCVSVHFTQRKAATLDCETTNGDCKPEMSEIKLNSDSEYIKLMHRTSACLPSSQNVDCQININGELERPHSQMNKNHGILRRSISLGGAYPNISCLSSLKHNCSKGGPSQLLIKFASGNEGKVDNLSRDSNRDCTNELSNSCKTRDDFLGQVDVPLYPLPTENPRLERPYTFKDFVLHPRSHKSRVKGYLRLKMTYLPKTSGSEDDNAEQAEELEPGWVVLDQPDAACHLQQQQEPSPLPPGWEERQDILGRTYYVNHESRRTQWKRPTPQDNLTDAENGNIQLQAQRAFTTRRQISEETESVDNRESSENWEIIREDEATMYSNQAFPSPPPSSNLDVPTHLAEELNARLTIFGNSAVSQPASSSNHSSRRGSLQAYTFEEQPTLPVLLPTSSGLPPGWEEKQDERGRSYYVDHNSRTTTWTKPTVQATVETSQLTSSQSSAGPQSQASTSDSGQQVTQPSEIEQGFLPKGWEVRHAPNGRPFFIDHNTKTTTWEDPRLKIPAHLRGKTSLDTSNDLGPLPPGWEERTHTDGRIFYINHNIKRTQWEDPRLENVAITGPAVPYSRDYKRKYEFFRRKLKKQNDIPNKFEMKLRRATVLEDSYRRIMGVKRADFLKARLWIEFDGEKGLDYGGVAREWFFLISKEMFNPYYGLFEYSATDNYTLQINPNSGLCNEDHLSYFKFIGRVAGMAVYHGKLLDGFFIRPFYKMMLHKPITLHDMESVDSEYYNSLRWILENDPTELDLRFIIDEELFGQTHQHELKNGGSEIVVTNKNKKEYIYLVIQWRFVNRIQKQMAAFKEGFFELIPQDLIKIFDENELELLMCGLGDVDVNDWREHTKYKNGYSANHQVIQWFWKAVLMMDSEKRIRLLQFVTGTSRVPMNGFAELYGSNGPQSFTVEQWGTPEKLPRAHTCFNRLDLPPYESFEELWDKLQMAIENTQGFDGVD
# UniProt P55209, sequence (P55209 whole entry, looked up): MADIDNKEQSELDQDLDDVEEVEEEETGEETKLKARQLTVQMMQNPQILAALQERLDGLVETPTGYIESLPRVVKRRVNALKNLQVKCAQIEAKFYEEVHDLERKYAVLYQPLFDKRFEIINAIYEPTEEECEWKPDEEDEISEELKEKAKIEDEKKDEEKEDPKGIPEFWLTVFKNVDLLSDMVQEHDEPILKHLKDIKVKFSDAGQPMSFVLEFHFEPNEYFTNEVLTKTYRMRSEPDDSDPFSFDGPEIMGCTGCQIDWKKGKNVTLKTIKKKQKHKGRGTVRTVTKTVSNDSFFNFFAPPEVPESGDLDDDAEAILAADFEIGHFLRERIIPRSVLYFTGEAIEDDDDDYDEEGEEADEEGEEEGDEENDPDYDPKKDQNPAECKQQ
# UniProt Q9H3P2, sequence (Q9H3P2 whole entry, looked up): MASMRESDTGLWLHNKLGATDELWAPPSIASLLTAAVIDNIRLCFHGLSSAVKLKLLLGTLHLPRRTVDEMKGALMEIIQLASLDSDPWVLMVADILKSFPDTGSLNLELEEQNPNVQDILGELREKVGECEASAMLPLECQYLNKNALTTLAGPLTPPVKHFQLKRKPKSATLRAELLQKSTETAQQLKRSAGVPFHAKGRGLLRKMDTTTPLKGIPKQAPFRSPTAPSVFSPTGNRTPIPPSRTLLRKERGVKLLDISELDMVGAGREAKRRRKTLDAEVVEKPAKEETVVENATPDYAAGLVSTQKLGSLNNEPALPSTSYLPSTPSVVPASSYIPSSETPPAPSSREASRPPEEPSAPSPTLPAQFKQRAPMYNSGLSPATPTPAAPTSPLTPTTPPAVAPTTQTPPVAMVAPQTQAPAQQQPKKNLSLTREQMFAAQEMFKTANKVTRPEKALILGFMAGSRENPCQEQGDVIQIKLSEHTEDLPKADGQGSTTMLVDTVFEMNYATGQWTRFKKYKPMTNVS
# UniProt Q00013, sequence (Q00013 whole entry, looked up): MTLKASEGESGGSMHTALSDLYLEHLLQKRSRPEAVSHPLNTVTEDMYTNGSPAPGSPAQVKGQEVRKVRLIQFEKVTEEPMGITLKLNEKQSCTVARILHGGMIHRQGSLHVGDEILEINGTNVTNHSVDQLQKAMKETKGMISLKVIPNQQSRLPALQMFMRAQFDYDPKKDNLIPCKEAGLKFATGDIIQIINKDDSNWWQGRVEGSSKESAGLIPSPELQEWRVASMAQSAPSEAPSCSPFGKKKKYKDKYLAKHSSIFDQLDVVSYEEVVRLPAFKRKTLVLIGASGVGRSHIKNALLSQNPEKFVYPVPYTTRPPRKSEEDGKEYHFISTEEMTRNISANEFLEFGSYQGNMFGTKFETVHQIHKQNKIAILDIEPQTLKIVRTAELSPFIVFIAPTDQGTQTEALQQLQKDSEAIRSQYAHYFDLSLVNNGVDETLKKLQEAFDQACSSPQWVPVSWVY
Target,log2 fold change (IRAK-1-4 Inhibitor I),log2 fold change (ibrutinib),log2 fold change [1],log2 fold change (ralimetinib),log2 fold change [2],log2 fold change [3],log2 fold change [4],log2 fold change (pinometostat),log2 fold change [5],log2 fold change [6],log2 fold change [7],log2 fold change [8],log2 fold change [9],log2 fold change [10],log2 fold change (Nexturastat A),log2 fold change (vemurafenib),log2 fold change [11],log2 fold change [12],log2 fold change (givinostat),log2 fold change (barasertib)
MYL12B (UniProt O14950),0.047,0.043,0.067,0.143,-0.013,0.005,-0.015,0.011,-0.045,-0.004,0.005,-0.015,0.014,0.007,-0.005,0.039,0.054,0.136,-0.023,0.014
NELFA (UniProt Q9H3P2),-0.065,0,-0.357,0.02,-0.286,-0.054,-0.043,-0.02,-0.11,0.252,-0.02,-0.124,0.011,0.092,-0.104,0.06,0.097,0.024,0.079,0.212
MSH2 (UniProt P43246),-0.024,-0.066,0.018,-0.031,-0.041,-0.019,0.023,-0.023,-0.015,0.357 (active),0.038,-0.067,0.017,0.066,-0.018,0.069,0.08,0.019,0.083,0.057
NCK1 (UniProt P16333),-0.178,-0.154,-0.252,0.044,-0.038,-0.283,0.082,0.076,0.005,0.039,0.166,-0.068,0.208,0.102,0.12,0.031,0.116,0.08,0.211,0.189
NFX1 (UniProt Q12986),-0.028,0.083,-0.002,0.178,0.099,-0.051,0.227,0.182,0.011,-0.043,-0.113,0.051,-0.082,0.004,0.287,0.148,-0.032,0.17,0,-0.125
NOP56 (UniProt O00567),-0.03,0.025,0.015,0.082,0.108,0.202,0.234,0.198,0.086,0.187,-0.024,-0.001,-0.149,-0.136,0.127,-0.018,-0.065,0.003,0.096,-0.076
PAFAH1B3 (UniProt Q15102),-0.041,0.008,-0.119,0.009,-0.137,-0.055,-0.078,0.023,0,0.305 (active),0,-0.096,0.098,0.03,0.019,-0.014,-0.012,0.005,-0.022,0.035
NAP1L1 (UniProt P55209),0.04,-0.041,-0.012,-0.003,0.021,0.017,0.021,-0.029,0.105,0.004,0.042,0.005,-0.002,0.035,-0.003,0.04,0.011,0.028,-0.08,0.061
MOV10 (UniProt Q9HCE1),-0.135,0.002,0.069,0.12,0.082,0.02,0.033,0.163,-0.052,-0.305,0.044,0.017,-0.055,-0.067,0.221,-0.027,-0.048,0.054,-0.006,-0.05
NEDD4 isoform 4 (UniProt P46934),0.002,-0.038,0.02,-0.014,-0.027,-0.124,0.019,-0.03,-0.025,-0.065,-0.069,-0.011,-0.025,0.047,-0.04,0.029,0.026,0.026,0.018,0.009
OGFR (UniProt Q9NZT2),-0.023,0.001,-0.235,-0.014,0.109,-0.028,-0.008,0.149,0.036,0.044,-0.023,0.018,-0.022,0.035,0.057,0.075,0.002,0.01,-0.02,0.125
NACC1 (UniProt Q96RE7),-0.026,-0.048,-0.109,-0.017,-0.058,-0.352 (active),-0.014,-0.015,0.034,-0.193,-0.043,-0.012,0.048,0.164,-0.036,0.154,0.064,0.025,0.208,0.115
OPA1 isoform 2 (UniProt O60313),-0.008,-0.009,-0.05,0.043,-0.201,-0.375 (active),0.004,0.03,-0.006,0.1,0.01,-0.064,0.027,-0.003,-0.018,-0.001,0.095,-0.002,0.052,0.045
MON2 isoform 5 (UniProt Q7Z3U7),0.013,-0.036,-0.005,0.097,-0.076,-0.088,0.004,0.048,-0.022,0.055,-0.002,-0.009,-0.036,0.018,0,0.017,0.085,0.046,0.029,0.039
NOP53 (UniProt Q9NZM5),-0.209,0.018,0.303,0.212,0.411,0.233,0.089,0.321,-0.016,-1.19 (active),-0.052,0.005,-0.073,-0.163,0.264,-0.154,-0.147,0.204,0.048,-0.105
MPP1 (UniProt Q00013),-0.073,-0.047,-0.071,0.075,-0.087,-0.147,0.023,0.011,-0.023,0.029,0.117,-0.052,0.043,0.025,0.002,0.029,0.04,0.053,0.062,0.034
